Screening data as filed in PubChem.
Sampled rows, rich in hits. Any-hit rate of the full collection: about 1.6%.
KCNQ2 enhance – KCNQ2 (rat) channel potentiation | CHO-K1 KCNQ2, FluxOR thallium flux fluorescence; stronger effect = higher value | B-score at 10 µM | actives 0.54% (n = 310,000);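 active means fluorescence ratio B-score at least 3 SD of library B-scores, with initial fluorescence B-score within 3 of them, cut at about 5.3 in these data; same plate scores as AID 2156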;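 further: B-score of peak minus minimum over baseline fluorescence ratio after K+ and Tl+ stimulus; positive B-score means potentiation of KCNQ2 with more thallium influx and brighter signal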
KCNQ2 inh – KCNQ2 (rat) channel inhibition; O88943; CHO-K1 KCNQ2, FluxOR thallium flux, 20 min; stronger effect = lower value; B-score at 10 µM; actives 1.1% (n = 310,000);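 active means fluorescence ratio B-score at most minus 3 library SDs, with starting brightness B-score within 2 library SDs, cut at about -5.5 in these data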
Kir21 confirm – confirmation of mouse Kir2.1 potassium channel inhibitors | Tl flux remaining, % of negative control (stronger effect = lower value), % at 10 µM | actives 41% (n = 2,300) | shares compounds with KCNQ2 enhance | Kir2.1-expressing cells, FluxOR thallium flux fluorescence; stronger effect = lower value;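 active means Primary-screen hit whose thallium flux fell at least 3 control SD below untreated wells in both duplicates, with normal baseline fluorescence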;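 further: 0% = blank wells without stimulus and 100% = stimulated no-compound controls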
Target sequence (P35561 whole entry, looked up): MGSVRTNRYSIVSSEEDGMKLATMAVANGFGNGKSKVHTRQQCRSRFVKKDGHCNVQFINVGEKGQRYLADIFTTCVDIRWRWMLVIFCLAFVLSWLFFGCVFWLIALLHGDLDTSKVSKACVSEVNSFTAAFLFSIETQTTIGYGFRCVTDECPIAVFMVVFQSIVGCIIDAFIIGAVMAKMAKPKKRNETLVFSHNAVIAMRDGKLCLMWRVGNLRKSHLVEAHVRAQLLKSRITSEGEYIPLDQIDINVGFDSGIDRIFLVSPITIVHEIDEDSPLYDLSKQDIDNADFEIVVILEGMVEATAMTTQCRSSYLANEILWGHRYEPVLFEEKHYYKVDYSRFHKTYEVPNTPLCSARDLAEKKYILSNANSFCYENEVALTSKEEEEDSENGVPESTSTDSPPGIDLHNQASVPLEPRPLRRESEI
HEK293 ctr – counter-screen for Kir2.1 inhibitors: effect in parental HEK293 cells | FluxOR thallium flux fluorescence; 0% = unstimulated blank wells | shares compounds with KCNQ2 enhance | AID 2105 | actives 19% (n = 2,300) | FluxOR signal as % of negative control (100 = no effect), % at 10 µM;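 active means dye signal at least 3 control SD above or below untreated wells in both duplicates, raw fluorescence within 3, either direction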;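 further: percent is based on the flux ratio of peak minus minimum fluorescence over baseline F0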
CHO-K1 ctr – parental CHO-K1 activity in KCNQ2 potentiator counter-screen. shares compounds with KCNQ2 enhance. parental CHO-K1 cells, FluxOR thallium flux fluorescence; zero = vehicle mean+3SD, 100% = vehicle-minus-blank window. activity increase over 3SD of controls, % at 10 µM. actives 43% (n = 1,200). AID 2282;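 active means signal rise of at least 3 SD above the untreated control mean, in both duplicate wells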;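 further: counter screen of KCNQ2 potentiator hits so any rise reflects channel-independent effects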
KCNQ1 pot spec – selectivity of KCNQ2 potentiators: effect on human KCNQ1; shares compounds with KCNQ2 enhance; CHO KCNQ1 stable, FluxOR thallium flux fluorescence; beyond 3SD, as % of vehicle-control signal; activation over 3SD threshold, % at 10 µM; actives 28% (n = 1,200);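 active means fluorescence ratio rise of at least 3 SD of vehicle wells above their mean, in both replicate wells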;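 further: 0% = vehicle mean plus 3 SD and 100% = vehicle minus unstimulated blank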
KCNQ2 pot conf – rat KCNQ2 channel potentiator confirmation; shares compounds with KCNQ2 enhance; CHO-KCNQ2 cells, FluxOR thallium flux fluorescence; potentiation, less the hit threshold, % at 10 µM; actives 68% (n = 1,200);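 active means fluorescence ratio rising 3 SD or more over the vehicle control mean in both replicates, plus primary screen hit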;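 further: peak minus minimum thallium fluorescence divided by baseline after K/Tl stimulus; 0% = vehicle mean plus 3 SD and 100% = vehicle minus unstimulated blank difference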
Kir2-1 sel – selectivity of KCNQ2 potentiators: effect on mouse Kir2.1; shares compounds with KCNQ2 enhance; HEK293 Kir2.1, FluxOR thallium flux fluorescence; activity over 3SD threshold, % at 10 µM; actives 2% (n = 1,200);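 active means fluorescence ratio rise of at least 3 SD above the vehicle-control mean, seen in both replicates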;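 further: 0% = vehicle mean plus 3 SD and 100% = vehicle minus no-stimulus blank window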
KCNQ2 W236L MoA – potentiates the retigabine-insensitive rat KCNQ2 W236L mutant channel. shares compounds with KCNQ2 enhance. CHO KCNQ2-W236L, automated patch clamp current. current increase over 3SD of negative controls (%), stronger effect = higher value, % at 25 µM. actives 10% (n = 940). AID 2558;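 active means current increase at least 3 SD of the untreated controls above them in both duplicate recordings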
* hit, by the source's call; i = inactive; · = no result shown.

SMILES	KCNQ2 enhance	KCNQ2 inh	Kir21 confirm	HEK293 ctr	others
COC(=O)C1=CN(Cc2ccc(OC)cc2)C=C(C(=O)OC)C1c1ccsc1	·	i	·	·
O=C(N/C(=C/c1ccc([N+](=O)[O-])cc1)C(=O)N1CCOCC1)c1ccco1	·	i	·	·
CCn1c(=O)c(C(=O)Nc2ccccc2S(N)(=O)=O)c(O)c2ccccc21	8*	i	i	i	CHO-K1 ctr=53*;KCNQ1 pot spec=-11;KCNQ2 pot conf=11*;Kir2-1 sel=-41;KCNQ2 W236L MoA=i
COC(=O)C1=C(C)N(Cc2ccccc2)C(=S)N[C@H]1c1cccc(F)c1	·	i	·	·
CCCCc1nc(SCC(=O)N2CCOCC2)c2c(=O)n(C)c(=O)n(C)c2n1	5.4*	i	i	i	CHO-K1 ctr=-4;KCNQ1 pot spec=57*;KCNQ2 pot conf=9.8*;Kir2-1 sel=-28;KCNQ2 W236L MoA=i
COc1ccccc1-c1ccc(SCc2ccc([N+](=O)[O-])cc2)nn1	·	i	·	·
C/C(=N\NC(=O)c1cc2ccccc2cc1O)c1ccc(C)o1	6.7*	i	i	412%*	CHO-K1 ctr=-9;KCNQ1 pot spec=1.0*;KCNQ2 pot conf=67*;Kir2-1 sel=-30;KCNQ2 W236L MoA=i
CCOC(=O)CC1C(=O)NCCN1c1nc2ccc(C)cn2c(=O)c1/C=C1\SC(=S)N(CC(C)C)C1=O (configuration not stated)	·	i	·	·
Cc1ccc(S(=O)(=O)CCC(=O)c2cccc([N+](=O)[O-])c2)cc1	-13	-13*	51%*	58%*
Cc1ccc(OCC(O)CN2CCc3ccccc3C2)c(C)c1 (configuration not stated)	·	i	28%*	i
O=C(Nc1ncc2c(n1)-c1ccccc1CC2)c1cccs1	9.7*	i	i	i	CHO-K1 ctr=-9;KCNQ1 pot spec=-9;KCNQ2 pot conf=29*;Kir2-1 sel=-14;KCNQ2 W236L MoA=i
O=C(CSc1nc(-c2ccco2)cc(C(F)(F)F)n1)N1CCSCC1	12*	i	i	i	CHO-K1 ctr=-3;KCNQ1 pot spec=68*;KCNQ2 pot conf=34*;Kir2-1 sel=-36;KCNQ2 W236L MoA=i
CCN1CCN(CCNC(=O)CSCc2nc(-c3ccc(OC)c(OC)c3)oc2C)CC1	10*	i	i	i	CHO-K1 ctr=22*;KCNQ1 pot spec=-15;KCNQ2 pot conf=-21;Kir2-1 sel=-30
CCC(Oc1ccc(C)c(C)c1)C(=O)N1CCCN(C)CC1 (configuration not stated)	·	i	·	·
COc1ccc(NC(=O)C(c2ccc(OC)cc2)N(C)C(=O)c2cnccn2)cc1 (configuration not stated)	6.4*	i	i	i	CHO-K1 ctr=0.6*;KCNQ1 pot spec=-25;KCNQ2 pot conf=24*;Kir2-1 sel=-28;KCNQ2 W236L MoA=i
CCCc1ccc(C(C)NC(=S)NC2CCCCC2)cc1 (configuration not stated)	23*	i	i	i	CHO-K1 ctr=-15;KCNQ1 pot spec=0.9*;KCNQ2 pot conf=39*;Kir2-1 sel=-33;KCNQ2 W236L MoA=i
COc1cc(CNCc2c[nH]c3ccccc23)cc(OC)c1	0.51	i	·	·
N#CCCN/N=C(\Cc1nc2ccccc2[nH]1)c1ccccc1	·	i	·	·
Cc1ccc(NC(=O)c2sc3nc(C)nc(N4CCN(c5ccccn5)CC4)c3c2C)c(C)c1	·	i	·	·
NC(N)=NN=C1CCCCCCCCCCC1	·	i	i	i
O=C(CSc1nc(-c2ccco2)cc(C(F)(F)F)n1)N1CCN(Cc2ccccc2)CC1	23*	i	i	i	CHO-K1 ctr=81*;KCNQ1 pot spec=-3;KCNQ2 pot conf=42*;Kir2-1 sel=-47;KCNQ2 W236L MoA=i
CN1CCN(c2ccc(S(=O)(=O)N3CCCCC3)cc2NC(=O)c2ccc(F)cc2F)CC1	·	i	·	·
Cc1ccc2nc(-c3ccccc3)cc(C(=O)NCC3CCCO3)c2c1 (configuration not stated)	·	i	·	·
Nc1nc(-c2cccc(NS(=O)(=O)c3ccccc3)c2)cs1	0.38	i	·	·
COc1ccccc1CNC(=O)c1n[nH]c2ccccc12	0.13	i	·	·
SMILES	KCNQ2 enhance	KCNQ2 inh	Kir21 confirm	HEK293 ctr	others
O=C(c1cccc(Br)c1)N1CCN(S(=O)(=O)N2CCCCCC2)CC1	·	i	·	·
O=C(CN1CCCC1)N1c2ccccc2Sc2ccccc21	1.9	i	·	·
CCOC(=O)c1ccc(NC(=S)NC(=O)c2cncc(Br)c2)cc1	·	i	·	·
CC(C)c1nc(SCC(=O)c2ccc(F)cc2)c2ccccc2n1	11*	i	i	i	CHO-K1 ctr=-9;KCNQ1 pot spec=-4;KCNQ2 pot conf=36*;Kir2-1 sel=-40;KCNQ2 W236L MoA=i
COc1ccc(CCN2CC(C(=O)N(C)Cc3c(C)n[nH]c3C)CCC2=O)cc1 (configuration not stated)	·	i	·	·
Cc1ccc(C(=O)C(C)OC(=O)Cn2c(C)csc2=O)cc1 (configuration not stated)	·	i	·	·
